NIH3T3 tox = NIH 3T3 cell cytotoxicity | NIH 3T3 viability, CellTiter-Glo ATP luminescence, 48-72 h | Potency, µM (series often up to 96.7 µM), inactives show at the top dose activity change, negative = cytotoxicity, actives largely listed as inhibitors | actives 4.3% (n = 94,000); note: nearly all actives have a fitted effect of over 55% in size
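NIH 3T3 cells at 400 cells/well received 23 nL of compound by pintool and were incubated 48 or 72 h at 37 °C. Viability was read as ATP-coupled CellTiter-Glo luminescence.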
SNCA viab count = counter-screen for SNCA expression inhibitors: cell viability | HEK-293-SNCA-luc viability, GF-AFC fluorescence, 24 h | AID 1671193 | actives 0.12% (n = 150,000) | Potency, µM (highest dose often 57.1 µM), for inactives: at the highest dose activity change, negative = cytotoxicity, hits mostly cytotoxic;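 note: 0% = DMSO-treated cells and -100% = medium-only wells without cells; nearly all actives have a fitted effect of over 30% in size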
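Cytotoxicity counterscreen: after 24 h compound treatment of genome-edited SNCA-luciferase HEK-293 cells, live-cell protease substrate GF-AFC read by fluorescence after 30 min; activity scaled between DMSO (0%) and medium-only (-100%), curves Hill-fitted.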
hNpr1 antagonist = blocks ANP-stimulated signaling of human Npr1 receptor | AID 1347048 | Potency, µM (doses to about 46.3 µM), for inactives: at the highest dose activity change, negative = inhibition, most hits filed as inhibitors | HEK293 hNpr1 GloSensor cGMP, ANP-stimulated luminescence | P16066 | actives 1.6% (n = 76,000); calls by dose curve; note: nearly all actives have a fitted effect of over 60% in size
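Compound pre-incubated 30 min at room temperature on GloSensor-loaded HEK293 cells stably carrying hNpr1 and the pGS-40F cGMP biosensor. Stimulation uses hNppA at 0.1 nM final; luminescence is taken at baseline and 20 min post-agonist.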
HEK293 tox = kills HEK 293 cells | HEK 293 viability, ATP luminescence (CellTiter-Glo), 48-72 h | Potency, µM (top dose mostly 115 µM), for the others: at the highest dose activity change, negative = cytotoxicity, most hits filed as inhibitors | actives 6.6% (n = 94,000) | AID 1345083; note: nearly all actives have a fitted effect of over 60% in size
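Viability of HEK 293 cells, plated at 250 cells/well, was judged by cellular ATP after compound treatment for 48 or 72 hr. Luminescence was imaged 10 min after CellTiter-Glo addition at room temperature.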
Luciferase inh = blocks purified firefly luciferase enzyme activity; Potency, µM (titrated, usually from 115 µM), hits mostly inhibitors; purified P. pyralis luciferase, luminescence, biochemical; AID 1347043; P08659; actives 2.5% (n = 76,000); note: nearly all actives have a fitted effect of over 65% in size
Target sequence (P08659 whole entry, looked up): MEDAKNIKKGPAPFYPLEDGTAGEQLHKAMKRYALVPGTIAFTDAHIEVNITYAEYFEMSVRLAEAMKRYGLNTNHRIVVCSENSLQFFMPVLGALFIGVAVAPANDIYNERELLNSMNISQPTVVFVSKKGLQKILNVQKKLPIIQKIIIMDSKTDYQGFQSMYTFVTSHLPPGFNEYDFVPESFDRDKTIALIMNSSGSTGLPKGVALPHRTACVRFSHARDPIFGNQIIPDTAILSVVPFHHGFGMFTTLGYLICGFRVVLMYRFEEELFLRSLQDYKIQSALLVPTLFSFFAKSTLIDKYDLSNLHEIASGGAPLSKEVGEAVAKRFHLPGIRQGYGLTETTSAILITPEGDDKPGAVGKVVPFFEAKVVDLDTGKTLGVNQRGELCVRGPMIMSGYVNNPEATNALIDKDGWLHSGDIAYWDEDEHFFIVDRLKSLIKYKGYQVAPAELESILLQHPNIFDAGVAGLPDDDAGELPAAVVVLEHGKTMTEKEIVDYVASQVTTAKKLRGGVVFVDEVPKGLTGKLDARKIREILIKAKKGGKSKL
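Biochemical qHTS: compound (6-point titration) added to 10uM D-luciferin plus 10uM ATP in Tris acetate pH 7.5 buffer with Mg, Tween-20 and BSA, then purified enzyme at 10nM; light output imaged.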
SNCA expr inh = inhibitors of alpha-synuclein (SNCA) gene expression. HEK-293 SNCA-luciferase knock-in, luminescence, 24 h. Potency, µM (highest dose often 57.2 µM), inactives show at the highest dose activity change, negative = inhibition, usual class: inhibitors. actives 0.17% (n = 140,000);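 note: plate controls were DMSO cells for no effect and cell-free wells for full effect; nearly all actives have a fitted effect of over 45% in size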
Numbers without * were called inactive; i = inactive; ? = inconclusive; nt = no result shown; [ ] = remark or other dose. Most compounds without a hit are left out; they make up all but 7.4% or so of the library. Unless noted, calls come from the whole dose curve; as a rule, active = well fitted curve in the direction sought with a large enough effect; inconclusive = small, poorly fitted or top-dose-only effect, or another doubt; inactive = no such curve, though single readings can be large; an effect the other way counts as inactive or inconclusive. Unless noted, % is set by controls: 0 for no effect and ±100 for the full control effect; potency is the fitted concentration of half-maximal effect.

SMILES	NIH3T3 tox	SNCA viab count	hNpr1 antagonist	HEK293 tox	Luciferase inh	SNCA expr inh
CC1=NS(=O)(=O)N(C)C=C1C(=O)OCc1nc(-c2ccccc2Cl)no1	-22%	15%	-8%	?	i	11%
O=C(Nc1cccnc1)c1nc2c(o1)CCN(Cc1cccs1)CC2	?	1%[87.6 µM]	-19%[70.6 µM]	89µM*	?	-25%[87.6 µM]
O=C(C1CCOCC1)N1CC(Oc2cccc(-c3nc(-c4ccccc4)no3)c2)C1	?	-13%	4%	?	18µM*	91%
COc1ccc2nc(C[C@@H]3C[C@@H](C(C)C)[C@H](CNCc4ccc(NC(C)=O)cc4)C=C3C)[nH]c2c1	40µM*	1%	-15%	?	i	8%
O=C(NCCc1ccccc1F)c1ccc2nnc(-c3cccnc3)n2c1	-19%	-4%	nt	-29%	nt	5%
CC(C)(O)CCc1cccc(C(=O)NCc2ccccc2Cn2cccn2)c1	22µM*	5%	-11%	-23%	i	?
OCC1(CCCc2ccccc2)CCN(Cc2cccc3c2OCO3)CC1	?	-6%	-5%	?	i	-2%
Cc1ccc(-n2ncc3c(NC4CCCCCC4)ncnc32)cc1Cl	nt	1%	nt	nt	nt	29%
O=C(Nc1cnc(-c2ccc(Cl)cc2)nc1)c1cccs1	0%	2%	-2%	12%	?	111%
COc1ccccc1NC(=O)c1cc2c(n1C)CCN(Cc1cccc(C)c1)C2	?	6%	0%	?	32µM*	58%
CN1CCC(N(Cc2ccccc2)[C@@H]2C[C@@H]3CO[C@H](c4ccccc4)C[C@@H]3C2)CC1	14µM*	nt	nt	?	nt	nt
CC(C)N[C@H]1C[C@@H](Cc2cc(COc3ccccc3)on2)C1(C)C	50µM*	-15%[87.6 µM]	-1%[70.6 µM]	63µM*	i	47%[87.6 µM]
COCCC1(NC(=O)C(C)c2ccccc2)CCN(S(C)(=O)=O)CC1 (stereo not given)	-18%	20µM*	-1%	-12%	i	-14%
Cc1nc(-c2c3n(c(=O)n(CC(=O)Nc4ccccc4Cl)c2=O)CCCC3)no1	4%	2%	4%	0%	i	1%
O=C(Cc1noc2ccccc12)N[C@@H]1COCC[C@@H]1OCc1ccccn1	-16%	2%	4%	0%	i	2%
CN1c2cc(C(=O)N3CCN(c4ccc(F)cc4)CC3)ccc2C(=O)N2CCCCCC21 (stereo not given)	?	3%[12.5 µM]	-13%	45µM*	i	-9%
Cc1nn(-c2ccccc2)c2c1C(C)N(C1CCCN(C(=O)c3ccccc3Cl)C1)C2=O (stereo not given)	?	nt	nt	40µM*	nt	nt
CCN1C(=O)C2(CCN(C(=O)c3ccc(OC(C)C)cc3)CC2)c2ccccc21	-27%	-3%	-1%	?	i	-4%
CC(=O)NC1(C)CCN(Cc2cccc(-c3cccc4ncccc34)c2)C1 (stereo not given)	-28%[138 µM]	5%[87.6 µM]	5%[70.6 µM]	?	i	29%[87.6 µM]
CC1(C)[C@H](Cc2cc(CN3CCCCC3)on2)C[C@@H]1NC(=O)c1ccccc1	?	-5%[87.6 µM]	0%[70.6 µM]	?	i	?
c1ccc(-c2nnc3n2CCN(CC2CC2)C3)cc1	?	-5%[87.6 µM]	nt	i	nt	-30%[87.6 µM]
O=C(C1CCCC1)N1CC2(CCN(Cc3ccc(Cl)cc3)C2)Cc2ccccc21 (stereo not given)	40µM*	-22%	nt	?	nt	-18%
O=C(Nc1ccc([C@H]2OCC(=O)N(Cc3ccccc3)[C@@H]2CO)cc1)c1ccc2c(c1)OCO2	?	1%	-6%	?	?	7%
Clc1cc(N2CCCCC2)n2nccc2n1	-20%[138 µM]	13%[87.6 µM]	18%[70.6 µM]	-6%[172 µM]	i	-7%[87.6 µM]
CCNC(=O)N1CC(C(=O)NCc2ccccc2)CC(c2ccc(F)c(C)c2)C1 (stereo not given)	?	-10%	?	?	i	0%

Screening results deposited in PubChem by National Center for Advancing Translational Sciences (NCATS).
